The values that follow come from article PMC7862700, “An all-to-all approach to the identification of sequence-specific readers for epigenetic DNA modifications on cytosine”.

The first assay concerns the target T1, SPIC (Homo sapiens, UniProt Q8N5J4 1-248).
T1 sequence: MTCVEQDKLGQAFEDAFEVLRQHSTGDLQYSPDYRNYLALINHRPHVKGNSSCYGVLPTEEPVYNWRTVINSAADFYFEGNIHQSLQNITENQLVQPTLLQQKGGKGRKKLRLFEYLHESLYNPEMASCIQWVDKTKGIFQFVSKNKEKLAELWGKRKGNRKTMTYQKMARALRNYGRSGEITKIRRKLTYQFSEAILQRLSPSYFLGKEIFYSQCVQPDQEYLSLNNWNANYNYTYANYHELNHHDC
Description: DAPPL (digital affinity profiling via proximity ligation, sequencing); 10 mM Tris-HCl pH 7.5, 50 mM NaCl, 1 mM DTT, 4% glycerol, room temperature, 30 min; GST-TFs on glutathione beads, 16-mer random dsDNA library, 0.1% formaldehyde crosslink after washing; high values mean tight binding. The settings on record: protein: recombinant; tags: N-terminal GST; dsDNA, one strand shown. The gist of the method: (§1)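 Beads coated with glutathione captured GST-fused human transcription factors that had been expressed in yeast, and the factors were then given DNA barcodes and pooled with a tag-only sample. The pools were incubated with 200 nmole of a random double-stranded 16-mer DNA library in Tris/NaCl/DTT/glycerol buffer for 30 min at room temperature, washed, crosslinked with 0.1% formaldehyde and proximity-ligated with BsaI/T4 ligase at 37 °C for 1 h. PCR amplification and Illumina NextSeq500 sequencing came last. Binding signal is each hexamer's read frequency for a factor divided by its frequency for the tag-only sample.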
On to GACTCT, for which the binding signal is 1.55 fold enrichment (6-mer frequency, TF over GST control).

On to TTCAAG, for which the binding signal was 1.24 fold enrichment (6-mer frequency, TF over GST control). As to GCTTTG, the binding signal is 1.22 fold enrichment (6-mer frequency, TF over GST control). The same measure, in the same setting: the same measure for TCACCT: 1.31 fold enrichment (6-mer frequency, TF over GST control); for TGTTGC: 1.17 fold enrichment (6-mer frequency, TF over GST control). For the sequence CCTTAA, the binding signal was 1.22 fold enrichment (6-mer frequency, TF over GST control). In the case of ACTTCC, the binding signal is 8.15 fold enrichment (6-mer frequency, TF over GST control). Same read-out and setting: the result for TGTTAA reads 1.19 fold enrichment (6-mer frequency, TF over GST control); that for TTACTA, 1.38 fold enrichment (6-mer frequency, TF over GST control). On the same count and under the same terms, the same measure for GATTCC: 1.18 fold enrichment (6-mer frequency, TF over GST control).

TTACTC: the binding signal is 1.24 fold enrichment (6-mer frequency, TF over GST control).

Turning to AAGTAA, the binding signal was 1.35 fold enrichment (6-mer frequency, TF over GST control). The same measure, in the same setting: the same measure for ATCTGG: 1.1 fold enrichment (6-mer frequency, TF over GST control); for GAAATC: 1.48 fold enrichment (6-mer frequency, TF over GST control); for AACCCT: 1.18 fold enrichment (6-mer frequency, TF over GST control). As to TCTCAC, the binding signal was 1.55 fold enrichment (6-mer frequency, TF over GST control). With TTTAAA, the binding signal is 1.02 fold enrichment (6-mer frequency, TF over GST control). On to CTATGC, for which the binding signal was 1.54 fold enrichment (6-mer frequency, TF over GST control).

Turning to CATCCT, the binding signal was 1.63 fold enrichment (6-mer frequency, TF over GST control). On the same count and under the same terms, the same measure for TCTTTG: 1.13 fold enrichment (6-mer frequency, TF over GST control). Regarding TTGTAT, the binding signal is 1.28 fold enrichment (6-mer frequency, TF over GST control). Same read-out and setting: the same measure for ATGACC: 1.38 fold enrichment (6-mer frequency, TF over GST control). The same measure, in the same setting: the result for AATGCC reads 1.07 fold enrichment (6-mer frequency, TF over GST control); that for TACTAT, 1.45 fold enrichment (6-mer frequency, TF over GST control); that for TATTCC, 1.74 fold enrichment (6-mer frequency, TF over GST control). Consider TTTCTA, for which the binding signal was 1.52 fold enrichment (6-mer frequency, TF over GST control). Still for that read-out and setting: the result for TCTCTA reads 1.38 fold enrichment (6-mer frequency, TF over GST control); that for CCGAAC, 1.32 fold enrichment (6-mer frequency, TF over GST control).

Turning to CTGCGA, the binding signal is 1.1 fold enrichment (6-mer frequency, TF over GST control).

For the sequence GTATCC, the binding signal is 1.96 fold enrichment (6-mer frequency, TF over GST control).

Turning to TCCTTC, the binding signal is 2.26 fold enrichment (6-mer frequency, TF over GST control). Same read-out and setting: the result for TTAACC reads 1.26 fold enrichment (6-mer frequency, TF over GST control); that for ATTATA, 1.36 fold enrichment (6-mer frequency, TF over GST control); that for TCATTC, 1.13 fold enrichment (6-mer frequency, TF over GST control).

As to AAGTTC, the binding signal was 1.54 fold enrichment (6-mer frequency, TF over GST control).

As to TGCTTC, the binding signal is 2.35 fold enrichment (6-mer frequency, TF over GST control). Turning to ACAATC, the binding signal is 1.17 fold enrichment (6-mer frequency, TF over GST control). The same measure, in the same setting: the same measure for TTTCCG: 3.86 fold enrichment (6-mer frequency, TF over GST control). GATGGC: the binding signal is 1.45 fold enrichment (6-mer frequency, TF over GST control). On the same count and under the same terms, the result for TCCCAT reads 1.45 fold enrichment (6-mer frequency, TF over GST control).

A further assay deals with ELF4 (Homo sapiens, UniProt Q99607 1-663). The assay is described as above. The following applies: protein: recombinant; tags: N-terminal GST; dsDNA, one strand shown. A digest of the protocol: as §1
Sequence of ELF4 (Q99607 whole entry): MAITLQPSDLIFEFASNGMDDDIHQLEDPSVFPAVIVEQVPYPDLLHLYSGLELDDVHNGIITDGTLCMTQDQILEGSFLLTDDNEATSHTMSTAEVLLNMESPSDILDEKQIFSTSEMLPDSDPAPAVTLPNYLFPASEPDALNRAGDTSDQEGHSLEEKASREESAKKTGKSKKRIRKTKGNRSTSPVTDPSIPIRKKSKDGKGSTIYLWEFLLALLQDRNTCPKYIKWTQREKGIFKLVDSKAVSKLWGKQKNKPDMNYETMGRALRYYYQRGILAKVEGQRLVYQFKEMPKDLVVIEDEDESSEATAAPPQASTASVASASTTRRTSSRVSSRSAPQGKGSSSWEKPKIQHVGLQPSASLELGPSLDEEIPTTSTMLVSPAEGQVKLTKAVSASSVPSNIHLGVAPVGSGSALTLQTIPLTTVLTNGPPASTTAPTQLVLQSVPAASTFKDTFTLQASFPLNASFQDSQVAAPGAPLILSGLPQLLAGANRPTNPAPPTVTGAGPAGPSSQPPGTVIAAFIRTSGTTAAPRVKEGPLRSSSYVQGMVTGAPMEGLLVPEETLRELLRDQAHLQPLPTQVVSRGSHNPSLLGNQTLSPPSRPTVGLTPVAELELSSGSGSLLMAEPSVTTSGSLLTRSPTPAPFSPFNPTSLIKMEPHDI
In the case of GACTCT, the binding signal is 1.29 fold enrichment (6-mer frequency, TF over GST control).

As for TTCAAG, the binding signal is 1.29 fold enrichment (6-mer frequency, TF over GST control).

Consider GCTTTG, for which the binding signal is 1.17 fold enrichment (6-mer frequency, TF over GST control).

Take TCACCT: the binding signal is 1.33 fold enrichment (6-mer frequency, TF over GST control). For TGTTGC, the binding signal was 1.34 fold enrichment (6-mer frequency, TF over GST control).

Consider CCTTAA, for which the binding signal was 1.3 fold enrichment (6-mer frequency, TF over GST control).

As for ACTTCC, the binding signal is 7.63 fold enrichment (6-mer frequency, TF over GST control). For TGTTAA, the binding signal is 1.17 fold enrichment (6-mer frequency, TF over GST control). The same measure, in the same setting: the result for TTACTA reads 1.3 fold enrichment (6-mer frequency, TF over GST control). Still for that read-out and setting: the same measure for GATTCC: 1.19 fold enrichment (6-mer frequency, TF over GST control). Still for that read-out and setting: the result for TTACTC reads 1.29 fold enrichment (6-mer frequency, TF over GST control); that for AAGTAA, 1.27 fold enrichment (6-mer frequency, TF over GST control); that for ATCTGG, 1.22 fold enrichment (6-mer frequency, TF over GST control). On to GAAATC, for which the binding signal was 1.42 fold enrichment (6-mer frequency, TF over GST control). The same measure, in the same setting: the same measure for AACCCT: 1.34 fold enrichment (6-mer frequency, TF over GST control); for TCTCAC: 1.37 fold enrichment (6-mer frequency, TF over GST control).

On to TTTAAA, for which the binding signal was 1.19 fold enrichment (6-mer frequency, TF over GST control). On the same count and under the same terms, the same measure for CTATGC: 1.48 fold enrichment (6-mer frequency, TF over GST control); for CATCCT: 1.62 fold enrichment (6-mer frequency, TF over GST control); for TCTTTG: 1.17 fold enrichment (6-mer frequency, TF over GST control).
